Among all 39,000 compounds or so, about 1,500 (3.8%) were called active. The list comes from a sample in which actives are over-represented; it also holds similar structures and randomly drawn compounds.

The values below come from the antibiotic and cytotoxicity screens of Wong et al. (2023).

This test deals with HSkMC (human skeletal muscle cells). As to the kind of experiment: cytotoxicity call (relative viability < 0.9). As to conditions: 10 µM.
With `Cc1ccc(S(=O)(=O)Nc2ccc3c(c2)C(=O)N([C@@H](C)CO)C[C@H](C)[C@H](CN(C)C(=O)Nc2ccccc2)OCCCC[C@@H](C)O3)cc1`, the cytotoxicity call is “inactive”.

As to `CCOC(=O)c1c(CN2CCN(Cc3ccccc3)CC2)n(-c2ccccc2)c2cc(Br)c(O)cc12`, the cytotoxicity call is “inactive”.

For the compound `COC1C=COC2(C)Oc3c(C)c(O)c4c(O)c(c(C=NN5CCN(C)CC5)c(O)c4c3C2=O)NC(=O)C(C)=CC=CC(C)C(O)C(C)C(O)C(C)C(OC(C)=O)C1C` (stereo unspecified), the cytotoxicity call was “inactive”.

On to `Cc1noc(C)c1S(=O)(=O)Nc1cccc2c1O[C@@H](CN(C)Cc1ccc3c(c1)OCO3)[C@@H](C)CN([C@@H](C)CO)C2=O`, for which the cytotoxicity call is “inactive”.

For the compound `C[C@H]1CN([C@@H](C)CO)C(=O)Cc2cc(N(C)C)ccc2O[C@@H]1CN(C)S(=O)(=O)c1ccc(F)cc1`, the cytotoxicity call is “inactive”.

Regarding `C[C@@H]1CN([C@@H](C)CO)C(=O)CCCn2cc(nn2)CO[C@@H]1CN(C)C(=O)Nc1cccc(C(F)(F)F)c1`, the cytotoxicity call is “inactive”.

`O=C(C[C@@H]1C[C@H]2c3cc(NS(=O)(=O)c4ccc(F)cc4)ccc3O[C@H]2[C@H](CO)O1)NCCN1CCCCC1`: the cytotoxicity call was “inactive”.

As to `CCc1ccccc1C(=O)N1CCC[C@@H](Cn2cc(C(C)(C)N)nn2)C1`, the cytotoxicity call was “inactive”.

Turning to `COCC(=O)N(C)C[C@H]1Oc2cc(C#Cc3cccnc3)ccc2S(=O)(=O)N([C@H](C)CO)C[C@H]1C`, the cytotoxicity call was “inactive”.

With `C[C@@H]1CN([C@H](C)CO)C(=O)Cc2cc(NC(=O)Cc3cn(C)c4ccccc34)ccc2O[C@H]1CN(C)C(=O)Nc1ccc(C(F)(F)F)cc1`, the cytotoxicity call was “inactive”.

As for `C[C@@H]1CN([C@@H](C)CO)C(=O)c2cc(NC(=O)Nc3ccc(C(F)(F)F)cc3)ccc2O[C@@H]1CN(C)Cc1ccc2c(c1)OCO2`, the cytotoxicity call was “active”.

As to `COCC(=O)Nc1ccc2c(c1)OC[C@H](C)N(Cc1cccc(F)c1)C[C@H](C)[C@@H](OC)CN(C)C2=O`, the cytotoxicity call is “inactive”.

On to `C[C@@H]1CN([C@@H](C)CO)C(=O)c2cc(NC(=O)Nc3ccc(C(F)(F)F)cc3)ccc2O[C@H]1CN(C)Cc1ccncc1`, for which the cytotoxicity call was “inactive”.

In the case of `C[C@H]1CN([C@@H](C)CO)C(=O)c2cc(-c3ccc(C(=O)N(C)C)cc3)cnc2O[C@@H]1CN(C)C(=O)c1ccncc1`, the cytotoxicity call was “inactive”.

For `CCOC(=O)c1c(CN2CCN(CCOCCO)CC2)n(-c2ccccc2)c2cc(Br)c(O)cc12`, the cytotoxicity call was “inactive”.

Turning to `C[C@@H]1CN([C@@H](C)CO)C(=O)c2cccc(NC(=O)c3ccc(-c4nccs4)cc3)c2O[C@@H]1CN(C)Cc1ccccc1`, the cytotoxicity call is “inactive”.

Turning to `COc1ccc(S(=O)(=O)Nc2ccc3c(c2)C(=O)N([C@@H](C)CO)C[C@@H](C)[C@H](CN(C)Cc2ccc(C(F)(F)F)cc2)OCCCC[C@@H](C)O3)cc1`, the cytotoxicity call is “active”.

`C[C@@H]1CN([C@@H](C)CO)C(=O)Cc2cc(NS(=O)(=O)c3ccc(F)cc3)ccc2O[C@H]1CN(C)Cc1ccc(-c2ccccc2)cc1`: the cytotoxicity call was “inactive”.

Consider `C[C@H]1CN([C@@H](C)CO)C(=O)c2cccc(NC(=O)Nc3ccc(C(F)(F)F)cc3)c2O[C@@H]1CN(C)Cc1ccc(-c2ccccc2)cc1`, for which the cytotoxicity call is “inactive”.

With `C[C@H]1CN([C@@H](C)CO)S(=O)(=O)c2ccc(C#Cc3ccncc3)cc2O[C@H]1CN(C)C(=O)C1CCOCC1`, the cytotoxicity call was “inactive”.

Take `CCC(=O)N(C)C[C@@H]1Oc2ncc(C#C[C@H](C)O)cc2C(=O)N([C@H](C)CO)C[C@H]1C`: the cytotoxicity call is “inactive”.

Take `C[C@H](CO)N1C[C@H](C)[C@H](CN(C)Cc2ccc(Oc3ccccc3)cc2)Oc2ccc(NC(=O)Nc3ccc4c(c3)OCO4)cc2C1=O`: the cytotoxicity call was “inactive”.

As for `Cc1noc(C)c1NC(=O)Nc1ccc2c(c1)C(=O)N([C@H](C)CO)C[C@@H](C)[C@@H](CN(C)Cc1ccc(Cl)c(Cl)c1)OCCCC[C@H](C)O2`, the cytotoxicity call was “active”.

In the case of `C[C@H](CO)N1C[C@H](C)[C@@H](CN(C)CC2CCCCC2)Oc2ccc(NC(=O)Nc3ccc(C(F)(F)F)cc3)cc2C1=O`, the cytotoxicity call was “inactive”.

With `O=C(c1cn(Cc2cncn2Cc2ccc(Br)cc2)cc1-c1cccc2ccccc12)N1CCOCC1`, the cytotoxicity call is “active”.

For `C[C@H](CO)N1C[C@H](C)[C@H](CN(C)Cc2ccc(-c3ccccc3)cc2)Oc2ccc(NC(=O)c3ccncc3)cc2CC1=O`, the cytotoxicity call is “inactive”.

In the case of `C[C@H](CO)N1C[C@H](C)[C@@H](CN(C)S(=O)(=O)c2cccs2)Oc2ccc(NS(=O)(=O)c3ccc(F)cc3)cc2C1=O`, the cytotoxicity call was “inactive”.

In the case of `C[C@H](CO)N1C[C@H](C)[C@H](CN(C)Cc2ccc(C(=O)O)cc2)Oc2ccc(NC(=O)CCN3CCOCC3)cc2C1=O`, the cytotoxicity call was “inactive”.

As for `C[C@H](CO)N1C[C@H](C)[C@H](CN(C)C(=O)NC2CCCCC2)Oc2ccc(NC(=O)C3CC3)cc2CC1=O`, the cytotoxicity call was “inactive”.

As to `C[C@H](CO)N1C[C@H](C)[C@H](CN(C)Cc2ccc(Oc3ccccc3)cc2)Oc2ccc(NS(=O)(=O)c3ccc(Cl)cc3)cc2C1=O`, the cytotoxicity call is “inactive”.

Turning to `C[C@@H]1CN([C@H](C)CO)C(=O)Cc2cc(NC(=O)Nc3ccc(C(F)(F)F)cc3)ccc2O[C@H]1CN(C)Cc1ccc(Cl)c(Cl)c1`, the cytotoxicity call is “active”.

In the case of `Cc1noc(C)c1NC(=O)Nc1ccc2c(c1)C(=O)N([C@H](C)CO)C[C@H](C)[C@H](CN(C)C(=O)Nc1cccc3ccccc13)OCCCC[C@H](C)O2`, the cytotoxicity call is “active”.

`CCCN1C[C@H](C)[C@@H](O)[C@](C)(O)[C@@H](CC)OC(=O)[C@H](C)[C@@H](O[C@H]2C[C@@](C)(OC)[C@@H](O)[C@H](C)O2)[C@H](C)[C@@H](O[C@@H]2O[C@H](C)C[C@H](N(C)C)[C@H]2O)[C@](C)(O)C[C@H]1C`: the cytotoxicity call is “inactive”.

For the compound `C[C@@H]1CN([C@H](C)CO)C(=O)c2cc(NC(=O)Nc3ccc(F)cc3)ccc2O[C@@H](C)CCCCO[C@H]1CN(C)Cc1ccc(Cl)c(Cl)c1`, the cytotoxicity call was “active”.

For the compound `COc1ccc(NC(=O)Nc2cccc3c2O[C@@H](CN(C)Cc2ccc(C(F)(F)F)cc2)[C@@H](C)CN([C@H](C)CO)C3=O)cc1`, the cytotoxicity call was “inactive”.

With `CO[C@H](C(=O)N(C)C[C@@H]1OCc2ccccc2-c2c(n(C)c3ccccc23)C(=O)N([C@@H](C)CO)C[C@@H]1C)c1ccccc1`, the cytotoxicity call is “inactive”.

Take `C[C@H](CO)N1C[C@H](C)[C@H](CN(C)C(=O)Cc2ccccc2)OCCCC[C@H](C)Oc2ccc(NC(=O)Nc3ccc4c(c3)OCO4)cc2C1=O`: the cytotoxicity call is “inactive”.

Regarding `C[C@@H]1CN([C@H](C)CO)C(=O)c2cccc(NS(=O)(=O)c3cn(C)cn3)c2O[C@H]1CN(C)C(=O)Nc1ccc(F)cc1`, the cytotoxicity call was “inactive”.

For `CCOC(=O)c1c(CN2CCN(c3ccccc3C)CC2)n(-c2ccccc2)c2cc(Br)c(O)cc12`, the cytotoxicity call is “active”.

Regarding `CC[C@H](C)[C@@H]([C@@H](CC(=O)N1CCC[C@H]1[C@H](OC)[C@@H](C)C(=O)N[C@@H](Cc1ccccc1)c1nccs1)OC)N(C)C(=O)[C@@H](NC(=O)[C@H](C(C)C)N(C)C)C(C)C`, the cytotoxicity call was “active”.

On to `O[C@@H](COc1cccc2ncccc12)CN1CCN([C@@H]2c3ccccc3[C@@H]3[C@H](c4ccccc42)C3(F)F)CC1`, for which the cytotoxicity call was “active”.

As for `C[C@@H]1CCCCO[C@H](CN(C)S(C)(=O)=O)[C@@H](C)CN([C@H](C)CO)C(=O)c2cc(NS(=O)(=O)c3ccc(F)cc3)ccc2O1`, the cytotoxicity call was “inactive”.

On to `C#CC1(O)CCC2C3CCC4=CCCCC4C3CCC21C` (stereo unspecified), for which the cytotoxicity call was “active”.

For the compound `O=C(NC1(c2ccccc2)CC1)c1c(CN2CCC(N3CCCCC3)CC2)c(-c2cccc(C(F)(F)F)c2)nc2cc(Br)ccc12`, the cytotoxicity call is “active”.

In the case of `COc1ccc(CN(C)C[C@H]2OCCCC[C@H](C)Oc3ccc(NC(=O)Nc4ccc(C(F)(F)F)cc4)cc3C(=O)N([C@@H](C)CO)C[C@H]2C)cc1`, the cytotoxicity call was “active”.

As to `C=C(C)C(=O)N1CCC=CC1=O`, the cytotoxicity call is “active”.

Regarding `C/C=C/c1cccc(-c2nc(C(=O)NCc3ccccc3)cc3c2[C@H](CCO)N([S@@](=O)C(C)(C)C)C3)c1`, the cytotoxicity call is “inactive”.

For the compound `COCC(=O)Nc1ccc2c(c1)OC[C@@H](C)N(Cc1ccccc1OC)C[C@@H](C)[C@@H](OC)CN(C)C2=O`, the cytotoxicity call is “inactive”.

In the case of `C[C@@H]1CCCCO[C@H](CN(C)S(=O)(=O)c2cn(C)cn2)[C@@H](C)CN([C@@H](C)CO)C(=O)c2cc(NC(=O)Nc3ccc(C(F)(F)F)cc3)ccc2O1`, the cytotoxicity call is “inactive”.

Consider `C[C@H]1CCCCO[C@H](CN(C)Cc2ccncc2)[C@@H](C)CN([C@@H](C)CO)C(=O)c2cc(NS(=O)(=O)c3ccc(Cl)cc3)ccc2O1`, for which the cytotoxicity call is “inactive”.

For `Cn1cnc(S(=O)(=O)N2C[C@@H](O)COC[C@H]3O[C@@H](CC(=O)NC4CCCC4)CC[C@@H]32)c1`, the cytotoxicity call was “inactive”.

Regarding `C[C@@H]1CCCCO[C@@H](CN(C)Cc2ccccc2)[C@H](C)CN([C@@H](C)CO)C(=O)c2cc(NC(=O)Nc3ccc(C(F)(F)F)cc3)ccc2O1`, the cytotoxicity call was “inactive”.

On to `COc1ccc(CN(C)C[C@@H]2OCCCC[C@@H](C)Oc3ccc(NC(=O)Nc4cccc5ccccc45)cc3C(=O)N([C@H](C)CO)C[C@H]2C)cc1`, for which the cytotoxicity call is “active”.

On to `C[C@H](CO)N1C[C@H](C)[C@@H](CN(C)Cc2ccc(Cl)c(Cl)c2)Oc2ccc(NS(=O)(=O)c3ccc(Cl)cc3)cc2C1=O`, for which the cytotoxicity call is “active”.

Consider `C[C@H]1CN([C@@H](C)CO)C(=O)c2cc(NS(=O)(=O)c3ccc(F)cc3)ccc2O[C@H]1CN(C)S(=O)(=O)c1ccccc1`, for which the cytotoxicity call was “inactive”.

On to `CS(=O)(=O)Nc1ccc2c(c1)[C@@H]1C[C@H](CC(=O)NCc3ccc(-c4ccccc4)cc3)O[C@H](CO)[C@@H]1O2`, for which the cytotoxicity call was “inactive”.

Turning to `O=C(Cn1cc(COc2ccc3ccccc3c2)nn1)NS(=O)(=O)c1ccccc1OC(F)(F)F`, the cytotoxicity call was “inactive”.

Turning to `C[C@H]1CN([C@@H](C)CO)C(=O)c2cc(NS(=O)(=O)c3ccc(Cl)cc3)ccc2O[C@H]1CN(C)Cc1ccc(C(F)(F)F)cc1`, the cytotoxicity call was “inactive”.

In the case of `C[C@@H]1CN([C@@H](C)CO)C(=O)c2cc(NC(=O)Nc3ccc(C(F)(F)F)cc3)ccc2O[C@H]1CN(C)Cc1ccc2c(c1)OCO2`, the cytotoxicity call was “active”.

For the compound `COCCOC(=O)N1C(=O)[C@@]2(c3cc(C#Cc4ccc(OC)cc4)ccc31)[C@H](c1ccccc1OCCO)N1[C@H](c3ccccc3)[C@H](c3ccccc3)OC(=O)[C@H]1[C@@H]2C(=O)N1CCN(c2ncccn2)CC1`, the cytotoxicity call is “inactive”.

As for `C[C@@H]1CN([C@@H](C)CO)C(=O)c2cc(NC(=O)Nc3ccccc3)ccc2O[C@@H]1CN(C)Cc1ccc(-c2ccccc2)cc1`, the cytotoxicity call is “active”.

As to `Cc1ccc(S(=O)(=O)N(C)C[C@H]2Oc3c(NC(=O)Nc4ccc(C(F)(F)F)cc4)cccc3C(=O)N([C@H](C)CO)C[C@@H]2C)cc1`, the cytotoxicity call was “inactive”.

As for `COc1ccc(S(=O)(=O)Nc2ccc3c(c2)C(=O)N([C@@H](C)CO)C[C@@H](C)[C@H](CN(C)S(=O)(=O)c2ccc(F)cc2)O3)cc1`, the cytotoxicity call is “inactive”.

Consider `COC(=O)C1(C)CCCC2(C)c3ccc(C(C)C)cc3C(=O)CC12` (stereo unspecified), for which the cytotoxicity call was “inactive”.

With `C[C@H](CO)N1C[C@H](C)[C@@H](CN(C)C(=O)Cc2ccccn2)Oc2cc(C#Cc3ccccc3)ccc2S1(=O)=O`, the cytotoxicity call was “inactive”.

For the compound `COc1cccc(CNC(=O)c2cc3c(c(-c4cccc(-c5ccc(C#N)cc5)c4)n2)[C@H](CCO)N([S@@](=O)C(C)(C)C)C3)c1`, the cytotoxicity call was “inactive”.

Regarding `C[C@H](CO)N1C[C@H](C)[C@H](CN(C)CC2CCCCC2)OCCCC[C@H](C)Oc2ccc(NC(=O)Nc3ccc(F)cc3)cc2C1=O`, the cytotoxicity call was “active”.

Consider `O=C(C[C@@H]1CC=CC[C@@H](Cc2ccc(F)cc2)C(=O)OC[C@H](Cc2c[nH]c3ccccc23)NC1=O)NCCO`, for which the cytotoxicity call was “inactive”.

For `C[C@@H]1CN([C@@H](C)CO)C(=O)c2cccc(NC(=O)C3CC3)c2O[C@@H]1CN(C)S(=O)(=O)c1ccc(F)cc1`, the cytotoxicity call is “inactive”.

For `C[C@H]1CCCCO[C@@H](CN(C)CC2CCCCC2)[C@@H](C)CN([C@@H](C)CO)C(=O)c2cc(NC(=O)Nc3ccc(F)cc3)ccc2O1`, the cytotoxicity call was “inactive”.

As for `Cc1nc2c(=O)n(C)c(=O)n(C)c2nc1Cl`, the cytotoxicity call is “active”.
